PubChem BioAssay (EPA / NIEHS)
Inconclusive results are not listed. Calls of active or inactive are those of the source. The calls were made as follows, unless noted: active = hit-call score of the fitted dose curve at least 0.9, where 1 is the maximum; inactive = score below 0.9.

How the values were obtained:
[1] = read-out: Interleukin-8 (IL8), CXCL8 (gene 3576); assay: BSK_3C_IL8: BioMAP Diversity Plus: 3C Assay for Interleukin-8 (IL8) Biomarker Activity (AID 2283020); conditions: primary human endothelial cells (HUVEC); actives raise or lower the signal
Method in brief: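 Endothelial primary cells of human umbilical vein origin are dosed with chemical; after 24 h the IL-8 biomarker is measured by ELISA, and concentration–response is fitted in both directions versus DMSO.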

[2] = read-out: Monokine induced gamma interferon (MIG), CXCL9 (gene 4283); assay: BSK_3C_MIG: BioMAP Diversity Plus: 3C Assay for Monokine induced gamma interferon (MIG) Biomarker Activity (AID 2283021); conditions: primary human endothelial cells (HUVEC); actives raise or lower the signal
Method in brief: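 Endothelial primary cells (human umbilical vein) are dosed with test chemical in the 3C system. MIG levels are measured by ELISA at 24 h and fitted in both directions relative to DMSO.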

[3] = molecular target: human Vitamin D Receptor (VDR), VDR (gene 7421) (UniProt P11473); assay: ATG_VDR_TRANS: Attagene TRANS-FACTORIAL HepG2 Assay for human Vitamin D Receptor (VDR) (AID 2283022; active = hit-call score of the fitted dose curve at least 0.9, where 1 is the maximum)
Method in brief: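 Steps: transfect HepG2 with GAL4-UAS-driven reporter constructs; dose compounds 24 h; isolate RNA, reverse-transcribe, PCR-amplify with 6-FAM-labelled primer extension and HpaI digestion; quantify fragments by capillary electrophoresis relative to DMSO.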

[4] = BSK_3C_SRB: Viability Assessment in the BioMAP Diversity Plus: 3C Assay (AID 2283023); conditions: primary human endothelial cells (HUVEC);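 also: fitted both ways against DMSO so a hit may be signal rise or drop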
Method in brief: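 Absorbance at 560 nm of sulforhodamine B-stained (0.1%) total protein served as a cytotoxicity readout in human umbilical vein endothelial cells, 24 h after chemical treatment. Signal was fitted bidirectionally relative to DMSO.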

[5] = BSK_3C_Vis: BioMAP Diversity Plus: 3C Assay for Morphology Visualization (AID 2283025); conditions: primary human endothelial cells (HUVEC);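 also: fitted both ways so gain or loss versus DMSO counts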
Method in brief: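 Morphology read by light microscopy serves as a background control for the multiplexed 3C assay in human umbilical vein endothelial cells, taken 24 h after dosing, with DMSO as the negative control and bidirectional curve fitting.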

[6] = read-out: Pselectin, SELP (gene 6403); assay: BSK_4H_Pselectin: BioMAP Diversity Plus: 4H Assay for Pselectin Biomarker Activity (AID 2283026); conditions: primary human endothelial cells (HUVEC); actives raise or lower the signal
Method in brief: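 Endothelial primary cells (human umbilical vein) are dosed, incubated 24 h, and assayed for surface P-selectin by ELISA; responses in either direction are fitted relative to the DMSO negative control.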

[7] = BSK_4H_SRB: Viability Assessment in the BioMAP Diversity Plus: 4H Assay (AID 2283027); conditions: primary human endothelial cells (HUVEC);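 also: cells exposed to compound for 24 h before staining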;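 as to AC50: curves fitted both ways versus DMSO so AC50 may be loss or gain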
Method in brief: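 Cytotoxicity read-out in primary human endothelial cells: after 24 h compound exposure, cells were TCA-fixed (10%), stained with 0.1% SRB and absorbance taken at 560 nm. Values fitted in both directions relative to DMSO.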

[8] = BSK_BE3C_SRB: Viability Assessment in the BioMAP Diversity Plus: BE3C Assay (AID 2283028); conditions: primary human bronchial epithelial cells
Method in brief: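 Cells (human bronchial epithelial, primary) are treated with chemicals, and after 24 h the parallel cultures are fixed in 10% TCA. These are then stained with 0.1% SRB and read at 560 nm. Gain or loss of signal is fitted relative to DMSO.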

[9] = read-out: Thrombomodulin, THBD (gene 7056); assay: BSK_3C_Thrombomodulin: BioMAP Diversity Plus: 3C Assay for Thrombomodulin Biomarker Activity (AID 2283029); conditions: primary human endothelial cells (HUVEC); actives raise or lower the signal
Method in brief: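 Endothelial cells from umbilical vein are dosed with test chemical and incubated 24 h. Thrombomodulin is then quantified by ELISA, with DMSO serving as negative control and activity baseline.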

[10] = read-out: Urokinase-type plasminogen activator receptor (uPAR), PLAUR (gene 5329); assay: BSK_4H_uPAR: BioMAP Diversity Plus: 4H Assay for Urokinase-type plasminogen activator receptor (uPAR) Biomarker Activity (AID 2283030); conditions: primary human endothelial cells (HUVEC); actives raise or lower the signal
Method in brief: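 Cell-surface uPAR ELISA signal, measured 24 h after dosing human umbilical vein endothelial cells, was analyzed with bidirectional fitting relative to DMSO. Parallel SRB staining of total protein tracked overt cytotoxicity.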

[11] = read-out: Human Leukocyte Antigen - DR isotype (HLADR), HLA-DRA (gene 3122); assay: BSK_BE3C_HLADR: BioMAP Diversity Plus: BE3C Assay for Human Leukocyte Antigen - DR isotype (HLADR) Biomarker Activity (AID 2283032); conditions: primary human bronchial epithelial cells; actives raise or lower the signal
Method in brief: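 Chemicals are dosed onto BE3C bronchial epithelial cultures of human origin and left 24 h. HLA-DR is then measured by ELISA, and the endpoint is fitted in both directions using DMSO as the activity baseline.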

[12] = read-out: Vascular cell adhesion molecule 1 (VCAM1), VCAM1 (gene 7412); assay: BSK_4H_VCAM1: BioMAP Diversity Plus: 4H Assay for Vascular cell adhesion molecule 1 (VCAM1) Biomarker Activity (AID 2283033); conditions: primary human endothelial cells (HUVEC); actives raise or lower the signal
Method in brief: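 Chemicals are added to primary human umbilical vein endothelial cells. After 24 h, VCAM-1 levels are measured by ELISA. Values come from bidirectional fitting referenced to DMSO.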

[13] = read-out: Interferon-gamma inducible Protein 10 (IP10), CXCL10 (gene 3627); assay: BSK_BE3C_IP10: BioMAP Diversity Plus: BE3C Assay for Interferon-gamma inducible Protein 10 (IP10) Biomarker Activity (AID 2283034); conditions: primary human bronchial epithelial cells; actives raise or lower the signal
Method in brief: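 IP-10 quantified by ELISA serves as the endpoint. Cells: primary human bronchial epithelium, read 24 h after compound addition. Activity is derived by bidirectional fitting with DMSO as negative control.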

[14] = read-out: Monokine induced gamma interferon (MIG), CXCL9 (gene 4283); assay: BSK_BE3C_MIG: BioMAP Diversity Plus: BE3C Assay for Monokine induced gamma interferon (MIG) Biomarker Activity (AID 2283035); conditions: primary human bronchial epithelial cells; actives raise or lower the signal;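 also: MIG protein measured by ELISA in BE3C cultures after 24 h of dosing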
Method in brief: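 ELISA quantified MIG after 24 h exposure of primary bronchial epithelial cultures, analysed in both directions relative to DMSO. Cytotoxicity tracked in parallel cultures by sulforhodamine B staining.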

[15] = read-out: Transforming growth factor beta 1 (TGFb1), TGFB1 (gene 7040); assay: BSK_BE3C_TGFb1: BioMAP Diversity Plus: BE3C Assay for Transforming growth factor beta 1 (TGFb1) Biomarker Activity (AID 2283036;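 also: TGF-b1 protein level measured by ELISA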); conditions: primary human bronchial epithelial cells; actives raise or lower the signal
Method in brief: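 Bronchial epithelial primary cells are treated with test chemical, then TGF-b1 is quantified by ELISA after 24 hours. Values derive from bidirectional fitting against DMSO, with cytotoxicity checked by SRB staining in parallel cultures.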

[16] = read-out: Plasminogen activator inhibitor-1 (PAI1), SERPINE1 (gene 5054); assay: BSK_BE3C_PAI1: BioMAP Diversity Plus: BE3C Assay for Plasminogen activator inhibitor-1 (PAI1) Biomarker Activity (AID 2283037); conditions: primary human bronchial epithelial cells; actives raise or lower the signal
Method in brief: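 Values derive from bidirectional fitting against DMSO baseline of PAI-1 levels, measured by ELISA in human bronchial epithelial cells 24 h after compound addition.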

[17] = read-out: urokinase plasminogen activator (uPA), PLAU (gene 5328); assay: BSK_BE3C_uPA: BioMAP Diversity Plus: BE3C Assay for urokinase plasminogen activator (uPA) Biomarker Activity (AID 2283038); conditions: primary human bronchial epithelial cells; actives raise or lower the signal;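 also: uPA protein level quantified by ELISA in cell cultures; uPA read one day after compound addition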
Method in brief: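 Bronchial epithelial cells (human, primary); chemical 24 h; uPA by ELISA; bidirectional fit vs DMSO. SRB (0.1%, after 10% TCA fixation, 560 nm) in parallel cultures for cytotoxicity.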

[18] = read-out: Urokinase-type plasminogen activator receptor (uPAR), PLAUR (gene 5329); assay: BSK_BE3C_uPAR: BioMAP Diversity Plus: BE3C Assay for Urokinase-type plasminogen activator receptor (uPAR) Biomarker Activity (AID 2283039); conditions: primary human bronchial epithelial cells; actives raise or lower the signal;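 also: cells exposed to compound for one day before measurement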
Method in brief: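 Steps: dose human primary bronchial epithelial cells, incubate 24 h, measure uPAR by ELISA, then fit gain- or loss-of-signal response bidirectionally relative to DMSO.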

[19] = read-out: Vascular endothelial growth factor receptor 2 (Homo sapiens) (UniProt P35968); assay: BSK_4H_VEGFRII: BioMAP Diversity Plus: 4H Assay for Vascular endothelial growth factor receptor 2 (VEGFR2) Biomarker Activity (AID 2283031); conditions: primary human endothelial cells (HUVEC); actives raise or lower the signal
Method in brief: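 ELISA read-out of VEGFRII in primary human umbilical vein endothelium, taken 24 h after chemical treatment. Responses are expressed relative to DMSO, with bidirectional fitting.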

[20] = read-out: Matrix Metallopeptidase 1 (MMP1), MMP1 (gene 4312); assay: BSK_BE3C_MMP1: BioMAP Diversity Plus: BE3C Assay for Matrix Metallopeptidase 1 (MMP1) Biomarker Activity (AID 2283024); conditions: primary human bronchial epithelial cells; actives raise or lower the signal
Method in brief: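 MMP1 signal, measured by ELISA after a 24 h chemical exposure of human primary bronchial epithelial cells, is analysed with bidirectional fitting using DMSO as negative control.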

Measured: AC50

Sequence of human Vitamin D Receptor (VDR), VDR (gene 7421) (P11473 whole entry, looked up, the tested form may be a part): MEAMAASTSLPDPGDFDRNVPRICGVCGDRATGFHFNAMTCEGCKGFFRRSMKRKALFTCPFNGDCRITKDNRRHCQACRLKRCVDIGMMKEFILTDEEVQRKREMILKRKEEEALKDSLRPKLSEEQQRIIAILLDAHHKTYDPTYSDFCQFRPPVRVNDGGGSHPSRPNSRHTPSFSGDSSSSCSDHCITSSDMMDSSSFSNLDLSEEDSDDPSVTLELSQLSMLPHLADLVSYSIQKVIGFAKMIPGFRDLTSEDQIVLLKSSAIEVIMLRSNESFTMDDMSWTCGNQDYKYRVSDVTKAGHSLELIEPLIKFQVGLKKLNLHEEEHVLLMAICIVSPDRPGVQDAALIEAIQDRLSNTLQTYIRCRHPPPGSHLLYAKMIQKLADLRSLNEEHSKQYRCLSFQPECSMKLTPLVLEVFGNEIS

CCCCCC(=O)O
not listed: [19] | [20]
inactive: all other assays above

c1cc(-c2ccncc2)ccn1
active: [5] 39 µM
not listed: [19] | [20]
inactive: all other assays above

CC1=C(/C=C/C(C)=C/C=C/C(C)=C/CO)C(C)(C)CCC1
active: [11] 18 µM | [12] 31.1 µM
not listed: [6] | [20]
inactive: all other assays above

CCCCOC(=O)CCCCCCCCC(=O)OCCCC
not listed: [3]
inactive: all other assays above

CCCCCCC(=O)OCC
not listed: [6] | [20]
inactive: all other assays above

C[C@]12C=CC(=O)C=C1CC[C@@H]1[C@@H]2C(=O)C[C@@]2(C)[C@H]1CC[C@]2(O)C(=O)CO
not listed: [6] | [19] | [20]
inactive: all other assays above

Cc1ccc(C)c(C)c1
not listed: [3]
inactive: all other assays above

NCCO
not listed: [3]
inactive: all other assays above

Cc1cccc(C)c1O
not listed: [6] | [19] | [20]
inactive: all other assays above

Nc1ccccc1N
active: [12] 4.07 µM
not listed: [6] | [20]
inactive: all other assays above

CC(=O)OCCOCCOCCOC(C)=O
not listed: [3]
inactive: all other assays above

CC(C)c1ccc(C(=O)N=C(N)N)cc1S(C)(=O)=O
not listed: [3] | [19]
inactive: all other assays above

CNCc1cc(F)ccc1Oc1ccc(Cl)c(Cl)c1
active: [1] 20 µM | [4] 27.6 µM | [7] 26.1 µM | [10] 26.9 µM | [11] 27.9 µM
not listed: [6] | [19] | [20]
inactive: all other assays above

CCCCCCCCCCCC(=O)OC
not listed: [6] | [19] | [20]
inactive: all other assays above

CC(CO)OC(C)CO (centres undefined) (tested in a mixture with another compound)
not listed: [6] | [19] | [20]
inactive: all other assays above
